# In all, about 16,000 compounds went through this assay and about 5,100 (32%) were called active. Another 25% or so got no clear call; they are omitted. The list shows a part of the results. Unmarked numbers belong to inactive results. The call rests on the fitted dose curve; in most records, active means well fitted curve in the direction sought with a large enough effect; inconclusive means small, poorly fitted or top-dose-only effect, or effect the other way; inactive means no such curve, though single readings can be large or run the other way.
# Target: Cytochrome P450 3A4 (Homo sapiens) (UniProt P08684)
# Sequence (P08684 whole entry, looked up): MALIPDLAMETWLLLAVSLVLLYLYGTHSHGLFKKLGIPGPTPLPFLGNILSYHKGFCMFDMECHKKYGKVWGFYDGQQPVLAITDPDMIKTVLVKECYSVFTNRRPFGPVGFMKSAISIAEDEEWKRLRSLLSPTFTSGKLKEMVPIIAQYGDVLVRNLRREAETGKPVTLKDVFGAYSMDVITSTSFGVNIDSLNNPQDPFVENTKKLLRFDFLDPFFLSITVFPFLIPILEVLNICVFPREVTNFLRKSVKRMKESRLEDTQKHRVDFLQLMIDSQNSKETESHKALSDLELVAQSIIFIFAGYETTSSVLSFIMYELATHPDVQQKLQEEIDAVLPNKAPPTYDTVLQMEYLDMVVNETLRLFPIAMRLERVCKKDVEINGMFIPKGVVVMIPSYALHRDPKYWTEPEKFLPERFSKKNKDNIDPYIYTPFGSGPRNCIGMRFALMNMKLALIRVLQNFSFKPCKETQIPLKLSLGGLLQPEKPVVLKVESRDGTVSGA
# Experiment: Cytochrome panel assay with activity outcomes
# Details: recombinant CYP, pro-luciferin dealkylation, luminescence, p450-cyp3a4; series mostly up to 57.1 µM
# On the % scale 0 is the no-effect control and ±100 the full control effect.
Compound,AC50,"activity, negative = inhibition"
C=CCOc1c2ccc(C(=O)NC3CCCc4ccccc43)cc2nn1C (stereo not given),–,3.25% [at 2.29 µM]
CC(C)C(=O)NCCCc1ccccc1,–,2.86% [at 11.4 µM]
COc1cccc(-c2nccc(NC3CCNCC3)n2)c1,inactive,–
CCOc1ccc(/C(O)=C2/C(=O)C(=O)N(CCCn3ccnc3)C2c2cccs2)cc1Cl (stereo not given),0.282 µM (active),–
COc1cc(C(=O)NC(=S)Nc2cccc(-c3cc4ccccc4oc3=O)c2)cc(OC)c1OC,6.31 µM (active),–
C[C@@H](C(=O)Nc1ccc2ccccc2c1)[C@H]1C[C@]1(C)[C@H](NS(=O)(=O)c1ccc2ccccc2c1)c1ccccc1,7.94 µM (active),–
COc1cc(Br)c(C(C)NC(=O)c2cccc(Br)c2)cc1OC (stereo not given),0.282 µM (active),–
CC(C)CN1CCCC2(CCN(S(=O)(=O)c3ccccc3)CC2)C1,15.8 µM (active),–
Cn1cccc1C(=O)N1CCC2(CC1)CN(C(=O)Nc1ccccc1)C2,inactive,–
COc1ccc2[nH]cc(CCNc3cc(-c4ccoc4)ncn3)c2c1,10 µM (active),–
CCCC[C@@H]1C[C@H]1C(NC(=O)c1cccnc1)c1ccc(Cl)cc1 (stereo not given in full),0.0794 µM (active),–
N#Cc1ccc(CN2CC3(CCN(C(=O)c4cc(C(F)(F)F)cc(C(F)(F)F)c4)CC3)C2)cc1,inactive,–
O=C(COc1ccccc1)Nc1ccc(-c2nnc(-c3ccco3)o2)cc1,inactive,–
COc1cc([N+](=O)[O-])ccc1NC(=O)CCCOc1cccc(C)c1,5.01 µM (active),–
CS(=O)(=O)N1CCC2(CCN(c3ccncc3)CC2)CC1,inactive,–
Nc1cccc2cnccc12,7.94 µM (active),–
C[C@@]12CC[C@@H]3c4ccc(O)cc4CC[C@H]3[C@H]1C[C@@H](O)[C@H]2O,inactive,–
COc1ccc2nc(N3C(=O)CC(Cc4ccc(Cl)cc4)C3=O)sc2c1 (stereo not given),inactive,–
Cc1nn(CCc2n[nH]c(=S)n2-c2ccc(F)c(Cl)c2)c(C)c1[N+](=O)[O-],3.16 µM (active),–
c1ccc2sc(SCCSc3nc4ccccc4s3)nc2c1,–,14.9% [at 11.4 µM]

Compound,AC50,"activity, negative = inhibition"
COC(=O)[C@@]1(Cc2ccccc2)[C@H]2c3cc(C(=O)N4CCCC4)n(Cc4ccccn4)c3C[C@H]2CN1C(=O)c1ccccc1,2 µM (active),–
Cn1c(=O)c2c(ncn2CC(COCc2ccccc2Cl)OCc2ccccc2Cl)n(C)c1=O (stereo not given),7.94 µM (active),–
O=C(N/N=C1/C[C@@H](O)[C@@H](O)[C@@H]2[C@@H]3C(=O)N(Cc4ccccc4)C(=O)[C@H]3CC[C@H]12)OCc1ccccc1,–,-21.6% [at 11.4 µM]
COc1cccc(-c2nccc(N(C)Cc3ccco3)n2)c1,20 µM (active),–
CC[C@@H](Nc1ncnc2nc[nH]c12)C(=O)O,–,-5.2% [at 11.4 µM]
CN1CCN(c2nc3c(c(=O)n(C)c(=O)n3C)n2C)CC1,–,0.305% [at 11.4 µM]
CC(C)OC(=O)c1cc2ccccc2oc1=O,inactive,–
Cn1cc(C(=O)c2ccc(Cl)cc2Cl)cc1C(=O)O,inactive,–
COc1ccccc1CC(=N)N1C[C@@H]2C(=O)CCC(c3ccccc3)(c3ccccc3)[C@@H]2C1,3.16 µM (active),–
Cc1nn(-c2ccccc2)c(-c2ccccc2)c1C(=O)O,inactive,–
O=C(O)[C@@H](O)Cc1ccccn1,–,15.2% [at 11.4 µM]
C/C(O)=C\c1nc2ccccc2oc1=O,inactive,–
Cc1c2c(nc3ccccc13)-c1cccc(=O)n1C2,12.6 µM (active),–
Cc1ccc(NC(=O)NNC(=O)Cn2nc(-c3ccccc3)c(-c3ccccc3)c(C#N)c2=O)cc1,–,26.4% [at 0.457 µM]
CCOC(=O)c1cc2c(=O)n3ccccc3nc2n(CCCOC)c1=NC(C)=O,inactive,–
N=C(N)CCNC(=O)[C@@H]1CCC(N)=N1,–,-7.02% [at 11.4 µM]
CCc1cc2c(Sc3nc4ccccc4s3)ncnc2s1,–,6.04% [at 2.29 µM]
COc1ccc(CNc2ncnc3ccc(-c4ccccc4CN(C)C)cc23)c(OC)c1,7.94 µM (active),–
O=C(Cn1cccc1C(=O)c1ccccc1)NCc1cccs1,10 µM (active),–
CCn1c(-c2nonc2NC(=O)c2ccccc2)nc2ccccc21,3.16 µM (active),–

Compound,AC50,"activity, negative = inhibition"
CC12COC3(C(=O)Nc4nccs4)CC1CCC32C (stereo not given),14.1 µM (active),–
C1CNCCOCCNCCN1,inactive,–
Cc1ccc(C(C)C)n1C(=O)OC(C)(C)C,–,-18.1% [at 11.4 µM]
O=C(C1CCN(S(=O)(=O)N2CCOCC2)CC1)N1CCN(c2ccccc2)CC1,inactive,–
CCCN(CCC)CCCNC(=O)c1ccc2c(c1)N(CC)C(=O)c1ccccc1S2=O (stereo not given),inactive,–
Cc1cc([C@](C)(N)C(=O)O)ccc1P(=O)(O)O,inactive,–
COc1ccc(C2=NOC(C(=O)NCCN3CCOCC3)C2)cc1 (stereo not given),inactive,–
CCN(CC)C(=O)Cn1cnc([N+](=O)[O-])n1,inactive,–
COC(=O)N1CCC[C@@]2(CCN(c3ccccn3)C2)C1,inactive,–
CC(C)(N=NC(C)(C)C(=N)N)C(=N)N,–,-6.94% [at 11.4 µM]
O=C(O)Cc1cc2ccccc2nc1C(=O)O,inactive,–
C[N+](C)(C)c1cc2c(nn1)Nc1ccccc1S2,–,-5.56% [at 11.4 µM]
COc1cccc(C2=NOC(C(=O)Nc3ccc(OC)c(OC)c3)C2)c1 (stereo not given),6.31 µM (active),–
COc1cccc(/C=N/NC(=O)c2c(-c3ccccc3)noc2C)c1,–,-3.56% [at 2.29 µM]
Cc1cc(Nc2ccccc2)nc(N)n1,inactive,–
O=[N+]([O-])c1cc(C(F)(F)F)ccc1NCCCCNS(=O)(=O)c1ccc2ccccc2c1,14.1 µM (active),–
CN(C)C(=O)c1ccc(-c2cncnc2NCc2cccs2)cc1,3.16 µM (active),–
Cc1c(Br)c([N+](=O)[O-])nn1C(C)C(=O)Nc1nccs1 (stereo not given),20 µM (active),–
CCNc1ncc2nc(C)c(=O)n(C[C@H]3CCCO3)c2n1,inactive,–
CC(C)(C)C(=O)NNC(=O)CCCOc1ccc(Cl)cc1Cl,inactive,–

# From PubChem BioAssay AID1851 (National Center for Advancing Translational Sciences (NCATS), 2009)
